According to PubChem BioAssay (NCATS):
Inconclusive results are not listed. Where a call stands in place of a potency, no number is given. Calls of active or inactive are those of the source. Calls follow the shape of the dose curve; as a rule, active = well fitted cell-killing curve with a large enough effect; inconclusive = small, poorly fitted or top-dose-only effect; inactive = flat fitted curve, though single readings scatter.

test: qHTS of pediatric cancer cell lines to identify multiple opportunities for drug repurposing: Primary screen for U-2 OS cells (AID 1347096); conditions: U-2 OS viability, CellTiter-Glo luminescence, 48 h; series mostly up to 46 µM; also: nearly all actives have a fitted effect of over 50% in size
Source text: Drug repurposing or repositioning has been offered as a strategy for drug development in oncology programs. This approach has special potential for childhood cancers and other rare or orphan diseases, where the expected return on new drug development has been a disincentive to pharmaceuticals.
In this project we exploit the poly-pharmacology of drugs to discover new indications via phenotypic screening of a panel of 19 well-characterized cell lines derived from solid tumors seen in children and adolescents. The goal is to identify approved drugs with previously unrecognized anticancer properties that has the potential to reveal new mechanisms and biological processes involved in carcinogenesis or drug resistance. We employed a titration-based paradigm (quantitative high-throughput screening or qHTS), where all compounds were tested at multiple concentrations for their effect on cell viability. Concentration-response curves (CRCs) were derived directly from the primary screen, and both potency and efficacy values were used to identify compounds with robust bioactivity profiles. We screened the NIH Chemical Genomics Center (NCGC) Pharmaceutical Collection (NPC) and Mechanism Interrogation Plate (MIPE) small molecule collections of approved and investigational compounds against these cell lines; and measured metabolically active cells after 48 hours of compound treatment as a proxy for cell viability.
Assay Submitter: Nathalia J. Martinez, National Center for Advancing Translational Sciences, National Institutes of Health, Rockville, MD, USA; email: natalia.martinez@nih.gov
[1] Shen, M et al. Quantitative high-throughput phenotypic screening of pediatric cancer cell lines identifies multiple opportunities for drug repurposing. Oncotarget 2017 Dec 19;9(4):4758-4772. PMID 29435139.
The cells were obtained from University of North Carolina (UNC), Pediatric Preclinical Testing Program (PPT), and Coriell Institute (CI).
qHTS cell viability assay:
Cells were assayed in growth media at a density of 500-1,000 cells/well. Five microliters of cells were dispensed into 1,536-well, white, solid-bottom, TC-treated plates (Greiner Bio One) using a multidrop dispenser and incubated at 37 degrees C, 5% CO2, under a humidified atmosphere for 5 hours. Twenty-three nanoliters of compounds and controls (neutral control DMSO or positive control bortezomib at final concentration of 2.3 µM) were subsequently transferred by Kalypsys pintool. For primary screens, the MIPE collection was tested at 11-point dilutions (final concentrations range from 0.78 nM to 46 µM) and the NPC collection at 8-point dilutions (final concentrations range from 0.59 nM to 46 µM). Compounds tested in follow-up screens were assayed at 11-point dilutions. Cells were incubated for 48 hours, followed by addition of 3 µL of CellTiter-Glo (Promega). After a 15 min incubation at room temperature, samples were analyzed for luminescence intensity using a ViewLux High-throughput CCD imager equipped with clear filters.
Potency is read from the fitted curve at half-maximal effect.

Structure (SMILES) | Potency | activity change, negative = cytotoxic
Nc1cc(-c2ccncc2)c[nH]c1=O | inactive | –
Cc1ccc(C(=O)c2ccc(CC(=O)O)n2C)cc1 | inactive | –
Nc1ccc(O)c([N+](=O)[O-])c1 | inactive | –
Cc1ccc(O)c(-n2nc3ccccc3n2)c1 | inactive | –
O=C(O)Cc1ccc(-c2ccccc2)cc1 | inactive | –
CN(C)c1ccc(N=NS(=O)(=O)O)cc1 | inactive | –
S=c1[nH]c2ccccc2s1 | inactive | –
CN1CC(=O)N/C1=N/C(=O)Nc1cccc(Cl)c1 | inactive | –
c1ccc2sc(SN3CCOCC3)nc2c1 | inactive | –
N=C(N)N | inactive | –
c1ccc(CCNc2nc(-c3ccccc3)cs2)cc1 | inactive | –
CCCCCCOc1ccccc1C(N)=O | inactive | –
CCOc1ccc2nc(S(N)(=O)=O)sc2c1 | inactive | –
CN(C)[C@@H]1C(=O)C(C(=O)NCN2CCCC2)=C(O)[C@@]2(O)C(=O)C3=C(O)c4c(O)cccc4[C@@](C)(O)C3C[C@@H]12 (stereo not given in full) | inactive | –
Nc1c(CC(=O)O)cccc1C(=O)c1ccc(Br)cc1 | inactive | –
Nc1ccc([N+](=O)[O-])cc1O | inactive | –
CCC1C(=O)OCC1Cc1cncn1C (stereo not given) | inactive | –
CCCCCCCCCCCCCCCC(=O)OC(C)C | inactive | –
CC(C(=O)O)c1ccc(C(=O)c2ccccc2)s1 (stereo not given) | inactive | –
NC(=O)C(c1ccccc1)(c1ccccc1)[C@@H]1CCN(CCc2ccc3c(c2)CCO3)C1 | inactive | –

Structure (SMILES) | Potency | activity change, negative = cytotoxic
CO[C@@]1(NC(=O)Cc2cccs2)C(=O)N2C(C(=O)O)=C(COC(N)=O)CS[C@@H]21 | inactive | –
Clc1ccccc1-c1nc(-c2ccncc2)no1 | inactive | –
CC(C(=O)O)c1ccc(C(=O)c2cccs2)cc1 (stereo not given) | inactive | –
C#C[C@]1(O)CC[C@H]2[C@@H]3CCc4cc(O)ccc4[C@H]3CC[C@@]21C | inactive | –
C[N+]1(C)[C@@H]2CC(OC(=O)[C@H](CO)c3ccccc3)C[C@H]1[C@@H]1O[C@@H]12 (stereo not given in full) | inactive | –
Cc1ccc2c(n1)Oc1ccc(C(C)C(=O)OCC(=O)N(C)C)cc1C2 (stereo not given) | inactive | –
COC(=O)c1nc(Cl)c(Cl)nc1N | 13.3 µM (active) | –
Nc1ccc(C(=O)O)c(O)c1 | inactive | –
O=C(CS)Nc1ccccc1 | inactive | –
O=C(O)Cc1cccc(-c2cc(CCCCCCc3ccc(O[C@H]4O[C@H](CO)[C@@H](O)[C@H](O)[C@@H]4O)c(-c4cccc(CC(=O)O)c4)c3)ccc2O[C@H]2O[C@H](CO)[C@@H](O)[C@H](O)[C@@H]2O)c1 | – | 2.96% [at 0.597 µM] (inactive)
CCCCCCCCCCCC(=O)[O][Sn]([CH2]CCC)([CH2]CCC)[O]C(=O)CCCCCCCCCCC | inactive | –
CC(C)OC(=O)c1cc(C(=O)OC(C)C)cc([N+](=O)[O-])c1 | inactive | –
COc1cc2c3cc1Oc1cc(ccc1O)C[C@@H]1c4c(cc(OC)c(O)c4Oc4ccc(cc4)C[C@@H]3N(C)CC2)CC[N+]1(C)C | inactive | –
O=C(O)c1cc(O)c(O)c(O)c1 | inactive | –
C=CCCCCCCCCC(=O)O | inactive | –
CN1CCN(c2cc3c(nn2)Oc2ccccc2N3C)CC1 | inactive | –
CC(N)C(=O)OC(C)(C)Cc1ccc(Cl)cc1 (stereo not given) | inactive | –
Cc1c(N)c(=O)n(-c2ccccc2)n1C | inactive | –
COC(=O)C1=C(C)NC(C)=C(C(=O)OCC(C)=O)C1c1ccccc1[N+](=O)[O-] (stereo not given) | inactive | –
CCCCCCCC/C=C/C(=O)O | inactive | –
